Results on eleven substances are retold here after ChEMBL document CHEMBL1201862, “PubChem BioAssay data set” (2004).

Screen size: about 52,000 sequences; about 3,800 (7.3%) were called active. No stated cut-off is given here; in the data, active = GI50 up to about 1.1 µM and inactive = higher. The list is a sample of the results. Potency and affinity values are given separately.

The experiment has as its system HOP-92.
As for “[Bis(aminomethyl)diethylsilane]tetrachloroplatinum(IV), CHEMBL2146203”, the GI50 – broadly, the concentration giving 50% growth inhibition – was 4.25 µM.

“[Bis(aminomethyl)dimethylsilane]dichloroplatinum (II), CHEMBL2146201”: growth was halved (GI50) at 29.4 µM.

Take “[Bis(aminomethyl)pentamethylenesilane]dichloropaltinum(II), CHEMBL2146202”: the GI50 amounted to 40.4 µM.

For the substance “[Bis(aminomethyl)dimethylsilane]tetrachloroplatinum(IV), CHEMBL2146190”, growth was halved (GI50) at 14.4 µM.

Substance “[Bis(aminomethyl)tetramethylenesilane]dichloropaltinum(II), CHEMBL2146205” displayed a GI50 of 28.4 µM.

“mu-(1,7-nanodiamine-N,N')bis-(cis-aminedichloroplatimum (II)), CHEMBL2146215”: the 50% growth inhibitory concentration (GI50) was 41.8 µM.

With “cis-Bis[[(trimethylsilyl)methyl]amino]tetrachloroplatinum(IV), CHEMBL2146191”, halving of growth (GI50) required 3.11 µM.

Substance “[Bis(aminomethyl)pentamethylenesilane]tetrachloropaltinum(IV), CHEMBL2146204” returned a GI50 of 24.2 µM.

Consider “[Bis(aminomethyl)ethylmethylsilane]tetrachloroplatinum(IV), CHEMBL2146192”, for which growth was halved (GI50) at 21.3 µM.

For the substance “[Bis(aminomethyl)tetramethylenesilane]tetrachloropaltinum(IV), CHEMBL2146189”, the GI50 stood at 21.5 µM.

CISPLATIN, CHEMBL11359: the GI50 amounted to 3.74 µM.
